Measurements from PubChem BioAssay (NCI).
Compounds without any hit were thinned out: in the full panel of roughly 83,000, 20% have a hit.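 Negative percent growth values reflect cell death: -40 means 40% of the cells present at the start died, and -100 means all died.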 A number with no mark means an inactive call. Calls of active or inactive are those of the source. Rule for the calls: active = growth percent below 10; inactive = the rest.

Experiments:
Test in all cases: NCI-60 one-dose screen, 48 h (100 = growth as untreated, 0 = no growth, -100 = all killed)
DU-145 prostate = conditions: 10 µM unless noted
K-562 leukemia = conditions: 10 µM unless noted
MALME-3M melanoma = conditions: 10 µM unless noted
MDA-MB-231 breast = conditions: 10 µM unless noted
RXF 393 renal = conditions: 10 µM unless noted
SF-268 CNS = conditions: 10 µM unless noted
SF-295 CNS = conditions: 10 µM unless noted
SF-539 CNS = conditions: 10 µM unless noted
UACC-257 melanoma = conditions: 10 µM unless noted
M14 melanoma = conditions: 10 µM unless noted
HCT-15 colon = conditions: 10 µM unless noted
SNB-75 CNS = conditions: 10 µM
SNB-19 CNS = conditions: 10 µM unless noted
U251 CNS = conditions: 10 µM unless noted
PC-3 prostate = conditions: 10 µM unless noted
SK-MEL-5 melanoma = conditions: 10 µM unless noted
UACC-62 melanoma = conditions: 10 µM unless noted
LOX IMVI melanoma = conditions: 10 µM unless noted
SK-MEL-28 melanoma = conditions: 10 µM unless noted
HT29 colon = conditions: 10 µM unless noted

SMILES | growth (DU-145 prostate) | growth (K-562 leukemia) | growth (MALME-3M melanoma) | growth (MDA-MB-231 breast) | growth (RXF 393 renal) | growth (SF-268 CNS) | growth (SF-295 CNS) | growth (SF-539 CNS) | growth (UACC-257 melanoma) | growth (M14 melanoma) | growth (HCT-15 colon) | growth (SNB-75 CNS) | growth (SNB-19 CNS) [%] | growth (U251 CNS) | growth (PC-3 prostate) | growth (SK-MEL-5 melanoma) | growth (UACC-62 melanoma) | growth (LOX IMVI melanoma) | growth (SK-MEL-28 melanoma) | growth (HT29 colon) [%]
Cc1ccc(S(=O)(=O)n2cc(C(=O)C(=O)N3CCOCC3)c3ccccc32)cc1 | 109% | 86.9% | 91% | 80.2% | 110% | 97% | 94.1% | 91.2% | 98.4% | 91.4% | 96.6% | 104% | 99.5 | 93.8% | 67.5% | 88.1% | 68.1% | 83.9% | 117% | 
COc1ccc2c(c1)[nH]c(=O)c1c3cccc(F)c3cn21 | 9.01% (active) | 36.4% | 50.9% | 27.7% | -26.9% (active) | 18% | -32.1% (active) | 22.8% | 44.8% | 40.4% | 9.78% (active) | 76.2% | 39.1 | 0.931% (active) | 2.38% (active) | 27.6% | 40.3% | 38.8% | 61.4% | 
COc1ccc(C(=O)n2nc(/C=C/c3ccc(O)c(OC)c3)cc2/C=C/c2ccc(O)c(OC)c2)cc1 | 16.6% | -6.97% (active) | 3.93% (active) | 12.5% | -54.8% (active) | 6.45% (active) | 6.61% (active) | -24.4% (active) | 0.119% (active) | -15.1% (active) | 5.59% (active) | -16% (active) | 12.8 | 0.801% (active) | -9.28% (active) | -13.3% (active) | -0.825% (active) | 4.5% (active) | -8.32% (active) | 
COc1ccc(S(=O)(=O)n2ccc(-c3ccc4c(c3)CCC(C)(C)O4)n2)cc1OC | 82.6% | 53% | 114% | 82.5% | 75.1% | 85.3% | 63% | 97.1% | 57.1% | 81.9% | 71.9% | 84.6% | 87.4 | 79.5% | 69.5% | 28.2% | 63.9% | 76.7% | 91% | 
COc1ccc(-c2c(-c3cc(OC)c4c(c3)OCO4)noc2N)cc1 | -7.24% (active) | 8.5% (active) | 54.4% | -3.97% (active) | 8.2% (active) | 16.6% | 2.31% (active) | 0.998% (active) | 74.6% | 12% | 14.2% | 25.9% | 34.4 | 16.4% | 25.6% | -54.4% (active) | 32.7% | 15.4% | 58.8% | 
COc1cc(C2C3=C(COC3=O)Nc3cc4c(cc32)CCC4)cc2c1OCO2 (stereo not given) | -0.3% (active) | 14.1% | 60% | 20.8% | 30.4% | 27.9% | 6.57% (active) | 10.2% | 73.1% | 12% | 14.8% | 46.3% | 42.9 | 27.5% | 20.4% | -42.4% (active) | 43.7% | 13.9% | 59.1% | 
COc1ccc(S(=O)(=O)NCCCNc2nccc(-c3c(-c4cccc([N+](=O)[O-])c4)nc4sccn34)n2)cc1 | 51.6% | 28.7% | 58% | 59.5% | 67.1% | 49% | 43.7% | 75.6% | 53% | 41.6% | 30.9% |  | 74.6 | 71.8% |  | -20.5% (active) | 10.1% | 30.1% | 61.4% | 31.1
CCOc1cc2c(Cl)ncnc2c(OCC)c1OCC | -56.1% (active) | 19.5% | 83.8% | 77.7% | -5.68% (active) | 33.9% | 96.1% | 92.5% | -17% (active) | 73.7% | 55.1% |  | 97.3 | 82.6% |  | 77.4% | 64.3% | 83.1% | 58.1% | 78.4
